PubChem BioAssay AID1159580 (chemical genetic matrix, 2015)
About 2,000 (36%) of roughly 5,500 compounds were called active. About 18% were inconclusive and are not listed. No stated cut-off is given here; in the data, active means normalized growth mostly below about 0.91 (no sharp cut-off); inconclusive means no clear call, values can overlap the other calls; inactive means mostly above about 0.92. The list shows a part of the results.

Experiment: chemical genetic growth profiling, strain panel (AID 1159580);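 further: tested at 20 µM; growth read once vehicle control cultures reached saturation at 30 °C; 1 = growth at the plate median or of vehicle wells; lower values mean less growth of the strain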
Settings: S. cerevisiae deletion strains, growth OD
[1] = locus YAL040C, strain CLN3, active compounds read low
[2] = locus YCL061C, strain MRC1 (second series), active compounds read low
[3] = locus YDR363W, strain ESC2, active compounds read low
[4] = locus YER002W, strain NOP16, active compounds read low
[5] = locus YJR075W, strain HOC1, active compounds read low
[6] = locus YNL175C, strain NOP13, active compounds read low
[7] = locus YNL197C, strain WHI3, active compounds read low
[8] = locus YNL224C, strain SQS1, active compounds read low
[9] = locus YOR083W, strain WHI5 (second series), active compounds read low

Measured: normalized growth

CC1(C)O[C@@H]2CC3C4CCC5=CC(=O)C=C[C@]5(C)C4[C@@H](O)C[C@]3(C)[C@]2(C(=O)CO)O1 (some centres undefined)
inactive: locus YAL021C, strain ccr4, active compounds read low 1.01 | locus YAL026C, strain drs2, active compounds read low 1.01 | locus YAL030W, strain snc1, active compounds read low 1.01 | locus YBL061C, strain skt5, active compounds read low 1 | locus YBR009C, strain hhf1, active compounds read low 1.01 | locus YBR023C, strain chs3, active compounds read low 1 | locus YBR171W, strain sec66, active compounds read low 0.994 | locus YBR231C, strain swc5, active compounds read low 1.01 | locus YBR279W, strain paf1, active compounds read low 1.01 | locus YCL011C, strain gbp2, active compounds read low 1 | locus YCL016C, strain dcc1, active compounds read low 1.01 | locus YCL061C, strain MRC1, active compounds read low 0.999 | locus YCL069W, strain vba3, active compounds read low 0.995 | locus YCR088W, strain abp1, active compounds read low 0.993 | locus YDL005C, strain med2, active compounds read low 0.999 | locus YDL040C, strain nat1, active compounds read low 1 | locus YDR001C, strain nth1, active compounds read low 0.999 | locus YDR069C, strain doa4, active compounds read low 1 | locus YDR137W, strain rgp1, active compounds read low 0.998 | locus YDR159W, strain sac3, active compounds read low 1.02 | locus YDR195W, strain ref2 1 | locus YDR297W, strain sur2, active compounds read low 1 | locus YDR334W, strain swr1, active compounds read low 1.01 | locus YDR335W, strain msn5, active compounds read low 1.01 | locus YDR392W, strain spt3, active compounds read low 0.983 | locus YEL003W, strain gim4, active compounds read low 1.01 | locus YEL037C, strain rad23, active compounds read low 0.994 | locus YEL061C, strain CIN8 (second series), active compounds read low 1 | locus YER015W, strain faa2, active compounds read low 1.01 | locus YER016W, strain bim1, active compounds read low 0.995 | locus YER111C, strain swi4, active compounds read low 1 | locus YER155C, strain BEM2 (second series), active compounds read low 0.984 | locus YFR010W, strain ubp6, active compounds read low 0.996 | locus YGL167C, strain pmr1, active compounds read low 1.01 | locus YGL173C, strain kem1, active compounds read low 1.01 | locus YGL227W, strain vid30, active compounds read low 0.998 | locus YGL240W, strain doc1, active compounds read low 1.01 | locus YGL253W, strain hxk2, active compounds read low 1 | locus YHR013C, strain ard1, active compounds read low 1.02 | locus YHR027C, strain rpn1, active compounds read low 1.01 | locus YHR030C, strain SLT2, active compounds read low 0.988 | locus YHR079C, strain IRE1, active compounds read low 0.974 | locus YHR142W, strain chs7, active compounds read low 1.01 | locus YJL092W, strain hpr5, active compounds read low 0.997 | locus YJL095W, strain BCK1 (second series), active compounds read low 1.01 | locus YJL095W, strain BCK1, active compounds read low 0.985 | locus YJL115W, strain asf1, active compounds read low 1 | locus YJL129C, strain trk1, active compounds read low 1.03 | locus YJL154C, strain vps35, active compounds read low 0.996 | locus YJL164C, strain tpk1, active compounds read low 1.01 | locus YJL166W, strain qcr8, active compounds read low 1.01 | locus YJL187C, strain SWE1, active compounds read low 1 | locus YJR066W, strain TOR1, active compounds read low 0.95 | locus YKL160W, strain elf1, active compounds read low 1.02 | locus YKR026C, strain gcn3, active compounds read low 0.982 | locus YKR091W, strain srl3, active compounds read low 1.01 | locus YLL001W, strain dnm1, active compounds read low 1 | locus YLL026W, active compounds read low 1 | locus YLL041C, strain sdh2, active compounds read low 1 | locus YLR027C, strain aat2, active compounds read low 1.01 | locus YLR113W, strain HOG1, active compounds read low 0.963 | locus YLR221C, strain rsa3, active compounds read low 1.01 | locus YLR258W, strain gsy2, active compounds read low 1 | locus YLR262C, strain YPT6 (second series), active compounds read low 1.01 | locus YLR320W, strain mms22, active compounds read low 1.01 | locus YLR342W, strain FKS1, active compounds read low 1.02 | locus YLR357W, strain rsc2, active compounds read low 0.976 | locus YLR370C, strain arc18, active compounds read low 1.01 | locus YLR384C, strain iki3, active compounds read low 1.01 | locus YML120C, strain ndi1, active compounds read low 1.01 | locus YMR058W, strain fet3, active compounds read low 1.02 | locus YMR125W, strain sto1, active compounds read low 0.992 | locus YMR129W, active compounds read low 1.01 | locus YMR205C, strain PFK2, active compounds read low 0.978 | locus YMR231W, strain pep5, active compounds read low 1 | locus YNL071W, strain lat1, active compounds read low 0.998 | locus YNL183C, strain NPR1, active compounds read low 0.918 | locus YNL209W, strain ssb2, active compounds read low 1.02 | locus YNL248C, strain rpa49, active compounds read low 1.01 | locus YNL322C, strain KRE1 (second series), active compounds read low 0.998 | locus YNR049C, strain mso1, active compounds read low 1.01 | locus YOR001W, strain rrp6, active compounds read low 1.01 | locus YOR070C, strain gyp1, active compounds read low 1 | locus YOR080W, strain dia2, active compounds read low 1 | locus YOR083W, strain WHI5, active compounds read low 1.02 | locus YOR106W, strain vam3, active compounds read low 1 | locus YOR231W, strain MKK1, active compounds read low 0.983 | locus YOR265W, strain rbl2, active compounds read low 1.01 | locus YOR270C, strain vph1, active compounds read low 1.03 | locus YOR290C, strain snf2, active compounds read low 1.01 | locus YPL051W, strain arl3, active compounds read low 1 | locus YPL078C, strain atp4, active compounds read low 0.995 | locus YPL106C, strain sse1, active compounds read low 0.998 | locus YPL240C, strain hsp82, active compounds read low 1 | locus YPL256C, strain CLN2, active compounds read low 0.996

C=CCN1CC[C@]23c4c5ccc(O)c4O[C@@H]2/C(=N\N=C2\CC[C@@]4(O)C6Cc7ccc(O)c8c7[C@@]4(CCN6CC=C)[C@@H]2O8)CC[C@@]3(O)C1C5
inactive: [1] 1.01 | [2] 1 | locus YDR150W, strain NUM1, active compounds read low 1 | [3] 1.01 | [4] 1 | [5] 1 | locus YMR307W, strain GAS1, active compounds read low 1.01 | [6] 0.988 | [7] 1.02 | [8] 1.01 | [9] 1.02 | locus YPL055C, strain LGE1, active compounds read low 0.982

C=CCN1CCc2cccc3c2[C@H]1Cc1ccc(O)c(O)c1-3
active: [2] 0.481 | [3] 0.516 | [5] 0.199 | locus YNL128W, strain TEP1, active compounds read low 0.888 | locus YNL322C, strain KRE1, active compounds read low 0.152 | [9] 0.712
inactive: [1] 0.942 | [4] 0.976 | locus YGR078C, strain PAC10, active compounds read low 0.979 | [6] 0.966 | [7] 0.961 | [8] 0.985
